# Several values for one entry are separate records, joined by “and”; a condition that tells them apart may be missing. Equal values may be shown once. Hit rate of the full screen: of about 110,000 compounds, about 190 (0.17%) were called active. No stated cut-off is given here; in the data, active means inhibition above about 50%; inactive means the rest. For the sample, actives were picked, then their nearest neighbours and some compounds at random. Results with a measured potency or affinity are listed apart. Where a structure was tested more than once in an assay, its records may differ in their call.
# Biological target: Dual specificity protein phosphatase 6 (Rattus norvegicus) (UniProt Q64346)
# Test: inhibition of rat DUSP6 enzyme activity – biochemical, in vitro, primary screen (AID 425);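 further: plate controls were vehicle for no effect and reference inhibitor for full effect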
# Details: recombinant MKP-3 phosphatase activity, fluorescence; at 20 µM; stronger effect = higher value
# Dual specificity protein phosphatase 6 (Rattus norvegicus), sequence (Q64346 whole entry, looked up): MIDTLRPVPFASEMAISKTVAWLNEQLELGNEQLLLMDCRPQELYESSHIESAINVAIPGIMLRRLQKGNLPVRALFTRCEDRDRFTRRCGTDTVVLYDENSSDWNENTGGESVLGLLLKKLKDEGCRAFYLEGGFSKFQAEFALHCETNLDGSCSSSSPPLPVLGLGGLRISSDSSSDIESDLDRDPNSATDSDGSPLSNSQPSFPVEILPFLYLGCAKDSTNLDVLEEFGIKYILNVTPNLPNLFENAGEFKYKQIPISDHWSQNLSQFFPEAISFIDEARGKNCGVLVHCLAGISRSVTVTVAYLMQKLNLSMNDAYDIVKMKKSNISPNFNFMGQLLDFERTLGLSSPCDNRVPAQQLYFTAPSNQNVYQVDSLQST
row,Structure (SMILES),inhibition
1,Cc1ccc(S(=O)(=O)/N=C2\C=CC(=O)C=C2Cl)cc1,-0.1% (inactive)
2,COc1cccc2c(Cl)cc(C)nc12,-2.4% (inactive)
3,Cc1ccc(C)n1-c1cc(C(=O)O)cc(C(=O)O)c1,32.5% (inactive)
4,Cc1onc(-c2ccccc2)c1C(=O)NCCNc1c(Cl)cccc1[N+](=O)[O-],3.9% (inactive)
5,Cc1ccc(C)c(C(=O)COC(=O)c2ccc(Br)o2)c1,-15.9% (inactive)
6,Cn1c(-c2ccccn2)nc2ccccc21,1.2% (inactive)
7,CCCCCCCC(=O)N/N=C/c1c[nH]c2ccccc12,4.3% (inactive)
8,Cc1ccc(C=C2C(=O)NC(=S)N(c3ccccc3Cl)C2=O)o1,11.8% (inactive)
9,Cc1cc2nc(-c3cccc(NC(=O)c4ccc(Br)o4)c3)oc2cc1C,3.2% (inactive)
10,COc1ccc(-n2c(C)cc(C)nc2=O)cc1,-1.5% (inactive)
11,CCOc1ccccc1C=Nc1ccc(O)cc1,116% (active)
12,Nc1ccc(S(=O)(=O)O)c2cccc(O)c12,29.8% (inactive) and 64.8% (active)
13,O=C(Nc1ccc(-c2nc3ccccc3[nH]2)cc1)c1ccc(Cl)c(Cl)c1,51.8% (active)
14,O=C(O)c1ccc(N=Cc2ccc([N+](=O)[O-])s2)cc1,83.1% (active)
15,COc1ccc(C2SC(C)C(=O)N2c2ccc(C)cc2)cc1 (stereo not given),-0.4% (inactive)
16,COc1ccc(OC)c(CNC(=O)COc2cc(=O)n(C)c3ccccc23)c1,-0.9% (inactive)
17,CCOc1ccccc1C=Nc1ccc(C(N)=O)cc1,-2.2% (inactive)
18,CC(=O)/C(C1=C(C(C)(C)C)C(=O)C(=O)C(C(C)(C)C)=C1)=C(/C)O,6.5% (inactive)
19,CC1(C)OC(=O)C(=Cc2ccc(-c3ccc(Cl)cc3Cl)o2)C(=O)O1,7.8% (inactive)
20,CCN(CC)c1ccc(/C=N/NC(=O)Cn2nnc(-c3ccccc3)n2)c(O)c1,0.8% (inactive)

row,Structure (SMILES),inhibition
1,O=C1/C(=C\c2ccco2)CC2CC1C/C(=C/c1ccco1)C2=O,55.6% (active)
2,O=C(CCCN1CCC(c2ccccc2)C1)c1ccc2c(c1)OCCO2 (stereo not given),-3.4% (inactive)
3,O=C(c1oc2ccccc2c1N1CCCCC1)N1CCCCC1,2.6% (inactive)
4,COc1ccc(/C=N/NC(=O)COc2ccc3c(C)cc(=O)oc3c2)cc1,-1.4% (inactive)
5,CC(Cc1ccccc1)N=C(N)/C(C#N)=C\c1[nH]c2ccccc2c1O (stereo not given),69.4% (active)
6,CC1(C)CC(=O)c2nc(NC(=O)CSC(=O)c3ccccc3)sc2C1,0.6% (inactive)
7,Cc1ccc(N2CC(C(=O)Nc3ccc(N(C)C)cc3)CC2=O)cc1 (stereo not given),2.6% (inactive)
8,Cc1ccc(S(=O)(=O)Nc2cc(C)c(O)c(Sc3ncn[nH]3)c2)cc1,4.4% (inactive)
9,CC(=O)NC1=C(Cl)C(=O)c2ccccc2C1=O,106% (active)
10,O=C(CCCCC(=O)NCc1cccs1)NCc1cccs1,-5.6% (inactive)
11,O=C1/C(=C\c2cc3c(cc2[N+](=O)[O-])OCO3)SC(=S)N1c1ccccc1,5.2% (inactive)
12,O=C1C=CC(=NS(=O)(=O)c2ccccc2)c2ccccc21,68.4% (active)
13,O=C1NN(c2ccccc2)C(=O)/C1=C/c1ccc(Br)o1,75.8% (active)
14,O=C1NC(=S)N/C1=C/c1ccc(-c2cc([N+](=O)[O-])ccc2Cl)o1,36.3% (inactive)
15,c1ccc2c(-n3cnnn3)cccc2c1,-8.8% (inactive)
16,Cc1ccc(-n2c(=O)c3cc4c(=O)n(-c5ccc(C)c(C)c5)c(=O)c4c(C(=O)c4ccccc4)c3c2=O)cc1C,0.3% (inactive)
17,CC(=O)NC1=C(N(C)C)C(=O)c2ccccc2C1=O,0.7% (inactive)
18,CCOC(=O)CCn1nnc(N)n1,-5% (inactive)
19,Cc1c(-c2cccc(Cl)c2)nc2ccccc2c1C(=O)O,1.1% (inactive)
20,Oc1ccccc1/C=N/Nc1cc(N2CCCC2)nc(N2CCCC2)n1,119% (active)

row,Structure (SMILES),inhibition
1,Cc1nnc(NC(=O)CSc2cn(Cc3ccccc3)c3ccccc23)s1,-5.8% (inactive)
2,CCNc1nc(NS(=O)(=O)c2ccc(C)cc2)nc(SC)n1,0.7% (inactive)
3,O=C1NC(=S)S/C1=C\c1ccccc1[N+](=O)[O-],122% (active)
4,C=CCc1cccc2cc(C(=O)NCc3ccccc3)c(=O)oc12,6.2% (inactive)
5,O=C1C=CC2=C3Oc4c(ccc5cc(O)ccc45)C(c4ccccc4C(=O)O)C3C=CC2=C1 (stereo not given),82.7% (active)
6,CCOC(=O)CSc1nnc(Cn2nnc(-c3ccccc3)n2)n1C,0.9% (inactive)
7,O=C(CCCC(=O)OCC(F)(F)C(F)F)Nc1ccc(F)cc1F,-2.5% (inactive)
8,CCC(=O)c1ccc(N2CCN(C(=O)c3ccc(F)c(F)c3)CC2)c(F)c1,2% (inactive)
9,N#CC1=C(N)N(c2ccccc2)C(c2ccco2)C1(C#N)C#N (stereo not given),-9.8% (inactive)
10,Cc1ccc(S(=O)(=O)NCC(=O)N(CCc2ccccc2)CC(=O)NCc2ccco2)cc1,-4.7% (inactive)
11,O=C(O)COc1ccc(N2C(=O)c3c(Cl)c(Cl)c(Cl)c(Cl)c3C2=O)cc1,2.1% (inactive)
12,COC(=O)c1sc(=S)n(-c2cc(F)ccc2F)c1N,10.2% (inactive)
13,O=C1C=C(C(c2ccccc2)c2ccccc2)C(=O)c2ccccc21,6.7% (inactive)
14,CCc1c(C)nc2c(OC)cccc2c1Cl,2.1% (inactive)
15,O=C1CN(S(=O)(=O)CCOc2ccccc2)CC(=O)N1CCOc1ccccc1,3.6% (inactive)
16,CCSc1nc(N)c2c3c(sc2n1)COC(C)(CC)C3 (stereo not given),3.9% (inactive)
17,O=C(c1ccc([N+](=O)[O-])cc1)N1CCN(Cc2ccccn2)CC1,1.2% (inactive)
18,COc1ccc(OC)c(CN2C(=O)c3ccccc3C2C(=O)NCc2cccnc2)c1 (stereo not given),-10.2% (inactive)
19,CCOC(=O)C1(C)NC(c2cc(OC)c(OC)c(OC)c2)C2C(=O)N(CC)C(=O)C21 (stereo not given),4.9% (inactive)
20,O=C1NC(=O)N(c2ccccc2)C(=O)/C1=C\c1ccc(Br)o1,8.3% (inactive)
